Assay outcomes as filed in PubChem.
Sampled rows, rich in hits. Any-hit rate of the full collection: about 4.7%.
D1 potentiator – Potentiators of Human D1 Dopamine Receptor: qHTS | potentiation, % at 10 µM | D(1A) dopamine receptor (Homo sapiens), P21728 | 0.036% of 360,000 active | HEK293 TREx D1 cells, calcium flux, dopamine EC20 potentiation | AID 504651, 2011; in the data active = potentiation above about 30%
TRHR agonist – qHTS for Small Molecule Agonists and Allosteric Enhancers of Human TRH Receptor: Primary Screen for Agonists; TRHR cells, calcium flux fluo-8, FDSS agonist mode; activation, % at 2 µM; 0.18% of 360,000 active; AID 493084, 2011
Target sequence (P34981 whole entry, looked up): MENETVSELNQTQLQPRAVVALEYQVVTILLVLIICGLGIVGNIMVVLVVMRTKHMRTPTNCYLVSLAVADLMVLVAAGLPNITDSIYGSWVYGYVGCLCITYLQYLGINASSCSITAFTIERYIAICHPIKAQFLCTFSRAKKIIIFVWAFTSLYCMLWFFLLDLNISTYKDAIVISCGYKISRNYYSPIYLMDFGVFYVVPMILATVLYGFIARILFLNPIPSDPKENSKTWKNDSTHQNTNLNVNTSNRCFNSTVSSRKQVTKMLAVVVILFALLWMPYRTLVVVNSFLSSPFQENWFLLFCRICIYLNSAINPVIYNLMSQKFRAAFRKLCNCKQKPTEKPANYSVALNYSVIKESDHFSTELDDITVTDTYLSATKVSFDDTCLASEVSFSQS
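Agonist-mode FDSS calcium read (Ex 480/Em 530, 1 s cycles) in 1536-well TRHR cells with fluo-8 dye, after 10-cycle baseline and 23 nL compound addition; TRH at EC20 (10 nM final) added afterwards for the enhancer phase.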
D1 agonist – Allosteric Agonists of the Human D1 Dopamine Receptor: qHTS. D(1A) dopamine receptor (Homo sapiens), P21728. HEK293 T-REx D1 cells, calcium flux, agonist mode. activation, % at 2 µM. 1% of 360,000 active
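Inducible HEK293 T-REx D1 cells, force-coupled to calcium signalling, were plated at 4000 cells/well with tetracycline and held overnight at 30 C. After no-wash calcium dye loading, compound-evoked calcium rise over 180 s flagged agonists.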
D1 antag – Antagonist of Human D 1 Dopamine Receptor: qHTS; 3.2% of 360,000 active; activity change, negative = inhibition, % at 10 µM; AID 504652, 2011; HEK293 TREx D1 cells, calcium flux, dopamine EC80; stronger effect = lower value; D(1A) dopamine receptor (Homo sapiens), P21728; in the data active = activity change below about -30%
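HEK293 T-REx cells expressing inducible, force-coupled D1 receptor; no-wash Ca dye, 30–90 min RT. Cmpd → 180 s read at 1 Hz → EC80 DA → 180 s read.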
TRHR enhancer – qHTS for Small Molecule Agonists and Allosteric Enhancers of Human TRH Receptor: Primary Screen for Enhancers; Thyrotropin-releasing hormone receptor (Homo sapiens), P34981; TRHR cells, fluo-8 calcium fluorescence, EC20 TRH enhancement; enhancement, % at 2 µM; 0.66% of 360,000 active; AID 493056, 2011; in the data active = enhancement above about 30%
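Enhancer read-out: after compound pinning and an initial kinetic agonist-mode read, an EC20 of TRH (10 nM final) was injected and fluo-8 calcium signal (Ex 480/Em 530) followed at 1 s/cycle for 100 cycles in TRHR-expressing cells.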
Numbers stand for hits; – = inactive; · = not tested or not shown; ! = a repeat was not active. Rule as the data show it, unless noted: active = activation above about 30%; inactive = the rest.

SMILES	D1 potentiator	TRHR agonist	D1 agonist	D1 antag	TRHR enhancer
CN(C)S(=O)(=O)Oc1ccsc1C(=O)Nc1ccc(Cl)c(Cl)c1	–	–	35.6	-55.4	–
Cc1cc(C)nc(NCCC(=O)O)n1	–	–	–	-58.1	–
CCOc1ccc(C(=O)/C=C/c2cc(OC)c(OC)c(OC)c2)cc1	–	–	–	-49	–
COc1cc(NC(=O)C2CC(c3c(F)cccc3Cl)=NO2)cc(OC)c1OC (stereo not given)	–	–	–	-38.6	–
COc1cc(Cl)c(C)cc1Nc1nc2ccccc2nc1NS(=O)(=O)c1ccccc1	–	–	–	–	–
COc1ccc(NS(=O)(=O)c2ccc3c(c2)OCCO3)cc1OC	–	–	–	–	–
O=C(OCC(=O)c1ccc[nH]1)c1ccc(S(=O)(=O)N2CCCCCC2)cc1	–	–	–	–	–
CCOc1ccc2oc(=O)cc(CN3CCN(Cc4ccc(F)cc4)CC3)c2c1	–	–	–	–	–
CC(c1ccccc1)N1CCC(CNC(=S)Nc2cccc(Cl)c2)C1 (stereo not given)	–	–	45	-54	–
COC(=O)c1c(NC(C)=O)sc2c1CCCCC2	–	–	–	–	–
Cc1ccccc1CNC(=O)c1ccc(Cl)c([N+](=O)[O-])c1	–	–	–	-61.4	–
COC(=O)c1sccc1NC(=O)Nc1ccccc1OC	–	–	–	-80	–
COc1cc([N+](=O)[O-])ccc1NC(=O)Cc1ccc(C)cc1	–	–	–	·	–
Cc1cccc(NC(=S)NC2CC3CCC(C2)N3Cc2ccco2)c1C (stereo not given)	–	–	–	–	–
O=C(Nc1ccc(F)cc1F)N1CCN(c2ccc(Cl)c(Cl)c2)CC1	–	–	–	-31.9	–
COc1cc(NC(=O)c2cc([N+](=O)[O-])ccc2N2CCOCC2)ccc1NC(=O)c1ccco1	–	–	–	–	–
CCS(=O)(=O)c1nc(S(=O)(=O)c2ccc(Cl)cc2)c(NCc2ccc(Cl)cc2)s1	–	–	–	–	–
Cc1ccc(CCNc2nc3c(S(=O)(=O)c4ccc(C)cc4)nnn3c3ccsc23)cc1	–	–	–	–	42.0
COc1cc(CNC(C)C)c(Br)cc1OC1CCCC1	–	–	–	-49	–
CN(C)c1ccc(/C=C2/SC(=O)N(CCN=C3NS(=O)(=O)c4ccccc43)C2=O)cc1	–	–	39.8	–	–
O=C(CCC1CCCN(C(=O)c2ccc3c(c2)OCO3)C1)NCc1ccc(F)c(F)c1 (stereo not given)	–	–	–	-30	–
Cc1ccc(NC(=O)c2oc3ccc(S(=O)(=O)N(C)C4CCCCC4)cc3c2C)c(C)c1	–	–	–	–	–
C1=C(CCNc2ncnc3c2[nH]c2ccccc23)CCCC1	–	–	–	-34	–
Cc1csc2nc(CNS(=O)(=O)c3ccc4c(c3)CCCC4)cn12	–	–	–	-60	–
COc1cccc(CNC(=O)c2ccc3nc(N4CCCCC4)sc3c2)c1OC	–	–	–	–	–
SMILES	D1 potentiator	TRHR agonist	D1 agonist	D1 antag	TRHR enhancer
COc1cc(Cl)ccc1OCc1cc(C(=O)N2C[C@]3(C)C[C@H]2CC(C)(C)C3)no1	–	–	38	–	–
CCc1cc(=O)[nH]c(SCc2nc(-c3cccc(Cl)c3)no2)n1	–	–	–	–	–
Cn1c(-c2ccc(F)cc2)cnc1NCc1cc2c(cc1[N+](=O)[O-])OCO2	–	–	–	-77.0	–
O=C(CN1CCN(S(=O)(=O)c2ccc(F)cc2)CC1)Nc1ccc(F)cc1F	–	–	–	–	–
C=CCn1c(SCC(=O)N2CCN(C(=O)c3ccco3)CC2)nc2sc(CC)cc2c1=O	–	–	–	-32.0	–
O=C(Nc1c2c(nn1-c1ccc(Cl)cc1)CS(=O)(=O)C2)c1ccccc1F	–	–	–	–	–
CN1CCN(S(=O)(=O)c2cccc(C(=O)N(C)CC(=O)Nc3ccc(F)c(F)c3F)c2)CC1	–	–	179.2	–	–
CCN(CC)Cc1c(O)ccc2c(-c3ccccc3)cc(=O)oc12	–	–	–	-31	–
O=C(CN1CCN(C(=O)C2CCCO2)CC1)Nc1ccc(Br)cc1 (stereo not given)	–	–	–	–	–
Cc1cc(C)cc(OCC(=O)OCC(=O)N2CC(=O)Nc3ccccc32)c1	–	–	–	–	–
Cc1ccc2nc(-c3ccc(Cl)c(NC(=O)c4cccc([N+](=O)[O-])c4C)c3)oc2c1	–	–	–	–	–
Cc1nn(CCCC(=O)NCc2ccc(F)cc2)c(C)c1[N+](=O)[O-]	–	–	–	–	30
COC(=O)Nc1ccc2c(c1)Nc1ccccc1CC2	–	–	–	–	–
CC(=O)c1cc2c(cc1NC(=O)CSc1nc3ccccc3o1)OCO2	–	–	–	-35.5	–
Cc1cc(-c2ccccc2)c2c3c(c(-c4ccccc4)n2n1)c(=O)n(C)c(=O)n3C	–	–	–	-68	–
CC(C)C(=O)NCC(c1ccc2c(c1)OCO2)N1CCOCC1 (stereo not given)	–	–	–	–	–
COC(=O)c1[nH]c2cccc(OC)c2c1NC(=O)CCN1CCN(c2ccccc2OC)CC1	–	–	–	-39	–
CCc1c(C2(O)CCCCC2)[nH]c2cc(C(F)(F)F)ccc12	–	–	32	–	–
Clc1c(CSc2nc3ccccc3o2)nc2ccccn12	–	–	–	-39.3	–
CC(=O)c1ccc(S(=O)(=O)N2CCC(NC(=O)Nc3cccc(F)c3)CC2)cc1	–	–	–	-34	–
COc1cccc(OCc2cc(C(=O)NCCN3CCCCC3CO)no2)c1 (stereo not given)	–	–	–	–	–
CC1(C)CC(=O)C=C(c2ccc(F)nc2)C1	–	–	–	–	–
O=S(=O)(c1ccc2c(c1)OCCO2)N1CCN(S(=O)(=O)c2ccc(Cl)cc2F)CC1	–	–	–	–	–
Cc1nc2c(c(C)nn2-c2ccccc2)c(C)c1CCC(=O)Nc1ccc(CN2CCCC2)cc1	–	–	–	-39	–
COc1ccc(CCCc2nnc(SCC(=O)Nc3cccc(C)c3)o2)cc1	–	–	46!	-43!	–
CCOC(=O)NC(c1cccc(Cl)c1)C1CCCCCC1=O (stereo not given)	–	–	–	–	–
